# Laboratory results as given in PubChem BioAssay AID624256 (NMMLSC, 2012).
# Values joined by “and” are separate entries in the source; they are usually repeats but may differ in a detail not shown here. Identical values can stand only once. The campaign covered roughly 360,000 compounds. About 3,700 (1%) were called active. About 2% were inconclusive and are not listed. This is one part of a sample in which actives are shown more often than they occur.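 Rule for the calls: active = normalized GFP-positive differentiation at or above the plate's own cutoff, the solvent-only control mean plus 3 SD; inconclusive = no clear call, values can overlap the other calls; inactive = the rest.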
# Assay: induction of myeloid progenitor differentiation, primary screen, cell-based, flow cytometry, MLPCN library (AID 624256);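 for GFP+ MAC1+ double positive: cells exposed to compound for four days before flow analysis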;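 for normalized GFP-positive differentiation: cells exposed to compound for four days before flow analysis; 0% = DMSO wells and 100% = fulvestrant positive control at 5 µM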
# Conditions: ER-HoxA9 myeloid progenitors, lysozyme-GFP differentiation, at 10 µM; GFP+ MAC1+ double positive: measured here: differentiation confirmed by MAC1 staining, stronger effect = higher value; normalized GFP-positive differentiation: stronger effect = higher value
Compound,GFP+ MAC1+ double positive,outcome,normalized GFP-positive differentiation
CO[C@@H]1CN(C)C(=O)c2cc(NC(=O)C3CC3)ccc2OC[C@H](C)N(C(=O)CN2CCOCC2)C[C@@H]1C,1.2%,inactive,
COc1ccc(CCCNC(=O)C2Cc3c(-c4cccc(C(N)=O)c4)ccnc3O2)cc1 (stereo unspecified),0.5%,inactive,
O=C1CCCCN1CCCC(=O)N1CCCC(Nc2ccc(F)cc2)C1 (stereo unspecified),45%,,233% (active)
CCC(C(=O)NC(C)(C)C)n1c(-c2ccccc2)nc2ccccc21 (stereo unspecified),2%,inactive,
COc1ccc(NCCc2ccccn2)cc1,0.7%,inactive,
COc1ccc(-c2nc3cc(C)ccn3c2NC2CCCCC2)cc1SC1CCCCC1,2.4% and 7.4%,,300% (active) and 217% (active)
C#Cc1ccc(NC(=O)C2(C)CCN2C(=O)Cc2ccc(-c3ccccc3)cc2)cc1 (stereo unspecified),0.8%,inactive,
COc1ccc(NC(=O)Cn2nnc(C(=O)NCCc3ccc(OC)c(OC)c3)c2N)cc1,1%,inactive,
CC1(C)OC(=O)C2=C(C[C@@H](C3CCCCC3)O[C@@H]2c2ccc(Cl)cc2)O1,0.8%,inactive,
O=C(/C=C/c1ccccc1[N+](=O)[O-])OCC(=O)N1CCCC1,0.4%,inactive,
COC(=O)CCCCC1=CCC2C(=O)C=C(O)C2C1 (stereo unspecified),1.6%,inactive,
CCCCc1c(-c2ccc(Cl)cc2)ncn1CCc1ccccc1OC,2.2%,inactive,
COc1ccc(/C=C2\SC(=S)N(CCC(=O)N3CCOCC3)C2=O)cc1OC,0.9%,inactive,
Cc1noc(C)c1C(=O)N1CCC1(C)C(=O)NS(=O)(=O)c1ccc(C#N)cc1 (stereo unspecified),1.2%,inactive,
Nc1nc(NCC2CCCO2)nc(Nc2ccccc2F)c1[N+](=O)[O-] (stereo unspecified),0.2%,inactive,
CCN(CC)c1ccc2cc(C(=O)O)c(=O)oc2c1,2.8%,,30.9% (active)
CC1(C(=O)NS(=O)(=O)c2ccc(C#N)cc2)CCN1C(=O)CC1CCCC1 (stereo unspecified),0.6%,inactive,
COc1ccc(-c2nc3cnccn3c2NC2CCCCC2)cc1-c1cccc(Cl)c1,2.8% and 1.8%,inactive,
CCCCn1nnnc1C(c1cccc(OC)c1OC)N1CCN(C/C=C/c2ccccc2)CC1 (stereo unspecified),1%,inactive,
CN(C)c1cccc(NC(=O)c2ccc(-c3ccc(F)c(F)c3)c3ccoc23)c1,1.3%,inactive,
CNC(=S)N/N=C/c1ccc(OCc2ccccc2)c(Br)c1,0.2%,inactive,
CCOC(=O)c1c(-c2cccc(C)c2)csc1NC(=O)c1c(-c2ccccc2)noc1C,15.3%,,89% (active)
N#CC1=C(N)Oc2cc(N)ccc2C1c1ccccc1 (stereo unspecified),0.2%,inactive,
